AMA1-RON2 inh: qHTS for Inhibitors of AMA1-RON; Towards Development of Antimalarial Drug Lead: Primary Screen; AID 720542, 2013; Potency, µM (top dose mostly 58.2 µM), for the others: top-dose activity change, negative = inhibition, actives largely listed as inhibitors; AlphaScreen AMA1-biotinylated RON2 peptide binding; actives 0.2% (n = 360,000);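 also: 0% = vehicle wells and -100% = peptide control; nearly all actives have a fitted effect of over 45% in size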
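AMA1 (3D7) with his tag at 25 nM final met compounds first, then biotinylated RON2 peptide at 25 nM; detection used donor plus acceptor beads, 10 µg/mL apiece, read by AlphaScreen after 30 min at room temperature.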
HCV inh: qHTS Assay for Inhibitors of Hepatitis C Virus (HCV); Huh7.5.1 HCVcc-Cre infection, luciferase reporter, 44 h; actives 3.4% (n = 340,000); AID 651820, 2012; Potency, µM (doses to about 41.8 µM), without a hit: at the top dose activity change, negative = inhibition, most hits filed as inhibitors
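Cells seeded at 1,000/well and cultured 4 h, then compounds added followed by HCVcc-Cre virus (~0.5 moi). After 44 h further culture, luciferase substrate was added, plates held 15 min at room temperature, and luminescence read for 15 sec.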
Pf growth 96h: Primary qHTS for delayed death inhibitors of the malarial parasite plastid, 96 hour incubation | actives 6.9% (n = 320,000) | AID 504834, 2011 | P. falciparum luciferase reporter growth, 96 h | Potency, µM (series often up to 28.7 µM), inactives show at the highest dose activity change, negative = inhibition, actives largely listed as inhibitors
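Two-generation exposure (96 h) targets delayed-death phenotype. Reporter parasites carrying integrated firefly luciferase, in red cells at 2% hematocrit and 0.05% parasitemia final, kept at 37 C, 5% CO2; luminescence loss indicates inhibition.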
Pf growth 48h: Primary qHTS for delayed death inhibitors of the malarial parasite plastid, 48 hour incubation; actives 5.9% (n = 310,000); Potency, µM (titrated, usually from 28.7 µM), for inactives: top-dose activity change, negative = inhibition, hits mostly inhibitors; P. falciparum luciferase growth in erythrocytes, 48 h
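Read-out is firefly luciferase luminescence from an integrated reporter in P. falciparum, so falling signal marks reduced parasite growth. Infected erythrocytes were at 2% hematocrit and 0.1% parasitemia (final) in Albumax-supplemented RPMI 1640.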
An asterisk follows results filed as active; ? = inconclusive; . = no result shown; [ ] = remark or other dose. Most compounds without a hit are left out; they make up all but 11% or so of the library. Calls follow the shape of the dose curve; as a rule, active = well fitted curve in the direction sought with a large enough effect; inconclusive = small, poorly fitted or top-dose-only effect, or another doubt; inactive = no such curve, though single readings can be large; an effect the other way counts as inactive or inconclusive. Unless noted, % is scaled to controls: 0 for no effect and ±100 for the full control effect; potency is read from the fitted curve at half-maximal effect.

SMILES	AMA1-RON2 inh	HCV inh	Pf growth 96h	Pf growth 48h
Cc1cccc(C)c1NC(=O)C[n+]1cc(-c2ccccc2)n2c1CCC2	-10%	20%	12µM*	?
O=C(NCc1cccnc1)/C(=C\c1ccc(-c2ccc(Br)cc2)o1)S(=O)(=O)c1ccccc1	-16%	11µM*	?	?
Cn1cccc1Cc1nnc(SCC(=O)Nc2ccc(F)cc2F)n1-c1ccc(F)cc1	26%	-14%	45%	?
Cc1cc(C(=O)N2CCCC(N3CCN(c4cccc(C(F)(F)F)c4)CC3)C2)c(C)o1 (stereo not given)	-4%	13µM*	21%	-4%
Cc1ccc2nc(NC(=O)COC(=O)c3ccc(Br)o3)sc2c1	-8%	1%	1.2µM*	19%
COc1ccc(-c2ccc(/C=C(\NC(=O)c3ccccc3)C(=O)N3CCOCC3)o2)cc1	-13%	-25%	68%	13µM*
O=C(CCc1nc2ccccc2c(=O)[nH]1)Nc1cc(Cl)ccc1N1CCCCC1	-10%	?	?	10µM*
CC1=C(C(=O)OC2CCCC2)C(c2ccc(C)o2)C2=C(CC(c3cccs3)CC2=O)N1 (stereo not given)	-6%	?	10%	9.3µM*
O=C(Nc1nccs1)c1cc(-c2ccco2)nc2ccccc12	20%	1%	23%	9%
COCCn1c(C)cc(C(=O)COC(=O)c2ccc(Cl)c(S(N)(=O)=O)c2)c1C	?	0%[8.37 µM]	120%	-65%
CCn1c(=O)n(CC)c2cc(N3CCCC3)c(NC(=O)c3ccccc3OC)cc21	-21%	?	-2%	?
CCN(CC)S(=O)(=O)c1ccc(N2CCCC2)c(NC(=O)C2=COCCO2)c1	-12%	18%	-20%	15%
C=C1CCN([C@@H](CC(C)C)C(=O)N2CCCC2)S(=O)(=O)c2ccccc21	-5%	5%	.	.
C=CCN(CC(=O)O)S(=O)(=O)c1ccccc1C(F)(F)F	-8%	15%	32%	14%
C(=N\Nc1nc(-c2ccccc2)cs1)/c1ccncc1	3%	-30%	?	-23%
Cc1ccc(S(=O)(=O)NCCCCCC(=O)Nc2c(C)n(C)n(-c3ccccc3)c2=O)cc1	10%	-1%	4%	1%
O=C(COc1ccccc1Cc1ccccc1)Nc1cccc(S(=O)(=O)N2CCOCC2)c1	-5%[11.6 µM]	?	4.1µM*	13µM*
O=C(N/N=C/c1ccc[nH]1)c1cccc(Br)c1	70%	4.5µM*	13%	2%
Cc1ccc(NC(=O)CN2C(=O)NC3(CCCCCCC3)C2=O)cc1C	14%[11.6 µM]	-6%	-24%	-10%
O=C(CSc1ncnc2c1cnn2-c1ccc(F)cc1)NCC1CCCO1 (stereo not given)	16%	?	-23%	30%
CCN(CC)CCCNC(=O)CN1C(=O)CSc2ccc(S(=O)(=O)N3CCOCC3)cc21	-1%	22%	?	-19%
O=c1oc2cc(Oc3ccc(C(F)(F)F)cc3[N+](=O)[O-])ccc2c2c1CCC2	4%	?	-1%	15%
CC(C)=CCN1CCN(Cc2cccc3c2OCO3)CC1CCO (stereo not given)	12%	7%	?	4%
Cc1cc2ncn(C3CC(=O)N(Cc4ccc(N5CCCC5=O)cc4)C3=O)c2cc1C (stereo not given)	1%	2%	8.3µM*	19%
O=C(Nc1ccc(SC(F)F)cc1)c1ccc2c(=O)n3c(nc2c1)CCC3	0%	4µM*	158%	186%
SMILES	AMA1-RON2 inh	HCV inh	Pf growth 96h	Pf growth 48h
COc1ccc(OC)c(Nc2ncnc3ccccc23)c1	-4%	?	6%	20%
CCCCn1nnnc1C(c1cc2ccccc2o1)N1CCN(c2ccncc2)CC1 (stereo not given)	2%	.	.	.
CC(C)n1c(=O)c2ccccc2n1Cc1cn(Cc2ccccc2)nn1	16%	.	.	.
Cc1[nH]c2ccccc2c1CCN(Cc1cccnc1)C(=S)Nc1cccc(F)c1	?	16µM*	?	?
COc1cccc(S(=O)(=O)NCc2ccc(C(=O)Nc3ccc(Cl)c(Cl)c3)cc2)c1	2%	?	?	.
CCN(CC)S(=O)(=O)c1ccc(C2=NOC3(C2)N(C)c2ccccc2C3(C)C)cc1 (stereo not given)	-6%	-13%	13µM*	12µM*
CN(C)c1ccc2c(c1)Sc1cc(N(C)C)ccc1N2C(=O)c1ccccc1	?	-2%	1.7µM*	3.7µM*
COc1ccc(C(=O)NNC(=O)c2cc(C)nc3ccccc23)cc1	10%	-6%	?	-28%
Cc1ccc(NC(=O)CN(c2ccc(Cl)cc2)S(=O)(=O)c2cc([N+](=O)[O-])ccc2Cl)c(C)c1	-17%	?	?	?
COc1ccc(C2N3CC4(C)CN2CC(C)(C3)C4O)cc1 (stereo not given)	96%	9%	?	2%
Cn1c(=O)c2sc3c(c2n(CC(=O)Nc2ccccc2)c1=O)COC(C)(C)C3	-2%	1%	?	?
COc1ccc(NC(=O)COc2ccccc2Cc2ccccc2)cc1S(=O)(=O)N1CCOCC1	6%	?	5.2µM*	12µM*
C(=N\Nc1nc2ccccc2[nH]1)/c1cccs1	49%	24%	2.6µM*	2.9µM*
CCCc1nn2c(=O)cc(CSCC(=O)Nc3ccccc3)nc2s1	1%	18%	?	7%
O=C(c1ccc2c(c1)CCC2)N1CCN(Cc2ccccc2)CC1	-3%	.	.	.
O=C(Nc1cccc(C(=O)N2CCN(c3cccc(Cl)c3)CC2)c1)c1ccccc1	-1%	14µM*	-40%[1.15 µM]	-15%
CCOC(=O)c1c(C)n(OCc2ccccc2)c2ccc3c(no[n+]3[O-])c12	-4%	7.1µM*	.	-8%
Cc1cc(C)n(-c2cc(N3CCN(C(=O)c4cccc(Br)c4)CC3)ccc2[N+](=O)[O-])n1	-19%	?	9.3µM*	?
COc1ccc2c(c1)-c1nc(/N=C/c3ccccc3O)sc1CC2	-5%[11.6 µM]	10µM*	?	34%
CC(=O)NC1=NN(C(C)=O)C(C)(c2ccco2)S1 (stereo not given)	4%	17%	-11%	?
CC(C)C(O)(C#CCN1CCCCCC1)c1ccccc1 (stereo not given)	0%	-8%	-1%	?
CCn1cc(C(=O)O)c(=O)c2cc(F)c(N3CCN(C(=S)NC(=O)c4ccccc4Br)CC3)cc21	97%	19%	5.2µM*	?
COC(=O)c1sc(C(C)(C)C)cc1CS(=O)(=O)c1ccccn1	-5%	-7%	13µM*	?
COc1cc(O)c(C(CCN2CCCCC2)c2ccc3c(c2)OCO3)c(OC)c1 (stereo not given)	-8%	-23%	0.47µM*	0.93µM*
